Results reported in PubChem BioAssay (NCI).
This is part of a sample that, as a whole, favours compounds with a hit. Of some 79,000 tested, about 15% had one in any assay. Unmarked numbers belong to inactive results. The source made the active and inactive calls. Cut-off read from the data, not from the text of the source: active = growth inhibition above about 70%; inactive = the rest.

Tests used:
[1] = NCI Yeast Anticancer Drug Screen. Data for the rad52 strain (AID 147);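 note: 0% = growth of vehicle-treated control cultures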; conditions: S. cerevisiae rad52 mutant growth inhibition, hits give high values
In short: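 Growth of repair-deficient yeast cells was compared between compound-treated and vehicle-treated cultures to give percent inhibition.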

[2] = NCI Yeast Anticancer Drug Screen. Data for the wt1 strain (AID 149);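 note: 0% = growth of vehicle-treated wt1 cultures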; conditions: S. cerevisiae wt1 strain (SPY 50644) growth inhibition, hits give high values
In short: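 Yeast wt1 strain exposed to compounds; growth inhibition measured relative to vehicle-treated controls.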

[3] = NCI Yeast Anticancer Drug Screen. Data for the rad50EPP+ strain (AID 151);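 note: 0% = growth of vehicle-treated control cultures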; conditions: S. cerevisiae rad50 mutant strain, hits give high values
In short: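 Measured: growth inhibition of rad50EPP+ yeast. Reference: vehicle-treated controls. Screen uses strains with defined genetic alterations in DNA damage repair or cell cycle control.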

[4] = NCI Yeast Anticancer Drug Screen. Data for the rad50 strain (AID 155);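 note: 0% = growth of vehicle-only cultures of the same strain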; conditions: S. cerevisiae rad50 strain growth inhibition, hits give high values
In short: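 Yeast carrying a defined DNA repair defect were exposed to test compounds, and growth was compared with vehicle-treated controls to give percent inhibition.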

[5] = NCI Yeast Anticancer Drug Screen. Data for the mec2-1 strain (AID 157); conditions: S. cerevisiae mec2-1 strain, hits give high values
In short: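 Compounds were applied to mec2-1 yeast cells. Their growth was then compared with that of vehicle-treated cultures to give growth inhibition.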

[6] = NCI Yeast Anticancer Drug Screen. Data for the sgs1 mgt1 strain (AID 161);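 note: 0% = growth of cultures given vehicle only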; conditions: S. cerevisiae sgs1 mgt1 strain, hits give high values
In short: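 Percent growth inhibition was derived by comparing compound-exposed mutant yeast with vehicle-exposed cultures. The strain carries alterations in DNA damage repair.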

[7] = NCI Yeast Anticancer Drug Screen. Data for the CLN2oe strain (AID 163);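 note: 0% = growth of vehicle-only control cultures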; conditions: S. cerevisiae CLN2oe strain, hits give high values
In short: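 Cells of an engineered yeast line with disturbed cell-cycle regulation are treated with compound. Inhibition of growth is then calculated relative to the vehicle-treated reference.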

[8] = NCI Yeast Anticancer Drug Screen. Data for the cln2 rad14 strain (AID 165);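 note: 0% = growth equal to vehicle treated cultures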; conditions: S. cerevisiae cln2 rad14 strain, hits give high values
In short: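 Strain: cln2 rad14 yeast, altered in cell cycle control and DNA damage repair. Read-out: growth inhibition vs vehicle.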

[9] = NCI Yeast Anticancer Drug Screen. Data for the bub3 strain (AID 167); conditions: S. cerevisiae bub3 mutant strain, hits give high values
In short: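 Compounds were applied to a genetically altered yeast strain carrying a cell-cycle control defect. Growth inhibition was scored against vehicle-treated controls.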

[10] = NCI Yeast Anticancer Drug Screen. Data for the wt2 strain (AID 169);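 note: 0% = growth of vehicle-treated yeast cultures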; conditions: S. cerevisiae wt2 strain growth inhibition, hits give high values
In short: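 Growth of compound-treated yeast is measured and expressed as inhibition relative to vehicle-only controls.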

[11] = NCI Yeast Anticancer Drug Screen. Data for the mlh1 strain (AID 171);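 note: 0% = growth of vehicle-treated control cultures of the same strain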; conditions: S. cerevisiae mlh1 strain growth inhibition, hits give high values
In short: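 Test agents were incubated with yeast bearing a defined DNA damage repair or cell cycle control alteration; values are growth inhibition normalised to vehicle-treated cultures.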

[12] = NCI Yeast Anticancer Drug Screen. Data for the sgs1 strain (AID 173);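 note: 0% = growth of vehicle-only control cultures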; conditions: S. cerevisiae sgs1 mutant, hits give high values
In short: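 Strain with an altered DNA repair or cell cycle pathway exposed to compound. Growth then measured. Value = inhibition versus vehicle control.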

[13] = NCI Yeast Anticancer Drug Screen. Data for the mlh1 rad18 strain (AID 175); conditions: S. cerevisiae mlh1 rad18 strain growth inhibition, hits give high values
In short: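 A repair-deficient yeast strain is exposed to test compound, and growth is scored relative to vehicle-treated controls.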

[14] = NCI Yeast Anticancer Drug Screen. Data for the rad18 strain (AID 177); conditions: S. cerevisiae rad18 mutant growth inhibition, hits give high values
In short: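 DNA-repair-defective yeast; compound treatment; growth inhibition scored against vehicle.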

[15] = at 5.0 µM (retest, dose inferred, filed as 0.5)
[16] = at 50.0 µM (retest, dose inferred, filed as 5.0)

**Q.** For `C=CC[N+]12CN3CN(CN(C3)C1)C2`, which growth inhibition ([1]; at 1.2 µM) is on record?
**A.** -8%

**Q.** What about the growth inhibition ([1]; at 3.7 µM) of the same molecule?
**A.** 5%

**Q.** What about the growth inhibition ([1]; at 11.0 µM) of the same molecule?
**A.** -11%

**Q.** And the growth inhibition ([1]; at 33.0 µM)?
**A.** -5%

**Q.** What about the growth inhibition ([1]; at 100.0 µM) of the same molecule?
**A.** 29%

**Q.** And the growth inhibition ([2]; at 1.2 µM)?
**A.** -10%

**Q.** What about the growth inhibition ([2]; at 3.7 µM) of the same molecule?
**A.** -28%

**Q.** What about the growth inhibition ([2]; at 11.0 µM) of the same molecule?
**A.** -21%

**Q.** What about the growth inhibition ([2]; at 33.0 µM) of the same molecule?
**A.** -23%

**Q.** And the growth inhibition ([2]; at 100.0 µM)?
**A.** 41%

**Q.** What about the growth inhibition ([3]; at 1.2 µM) of the same molecule?
**A.** 7%

**Q.** And the growth inhibition ([3]; at 3.7 µM)?
**A.** 2%

**Q.** What about the growth inhibition ([3]; at 11.0 µM) of the same molecule?
**A.** -31%

**Q.** And the growth inhibition ([3]; at 33.0 µM)?
**A.** 16%

**Q.** What about the growth inhibition ([3]; at 100.0 µM) of the same molecule?
**A.** 68%

**Q.** What about the growth inhibition ([4]; at 1.2 µM) of the same molecule?
**A.** 8%

**Q.** And the growth inhibition ([4]; at 3.7 µM)?
**A.** -1%

**Q.** And the growth inhibition [4, 15]?
**A.** 38%

**Q.** What about the growth inhibition ([4]; at 11.0 µM) of the same molecule?
**A.** -21%

**Q.** What about the growth inhibition ([4]; at 33.0 µM) of the same molecule?
**A.** -3%

**Q.** What about the growth inhibition [4, 16] of the same molecule?
**A.** 65%

**Q.** What about the growth inhibition ([4]; at 50.0 µM) of the same molecule?
**A.** 29.8%

**Q.** What about the growth inhibition ([4]; at 100.0 µM) of the same molecule?
**A.** 32%

**Q.** What about the growth inhibition ([5]; at 1.2 µM) of the same molecule?
**A.** -12%

**Q.** What about the growth inhibition ([5]; at 3.7 µM) of the same molecule?
**A.** -24%

**Q.** What about the growth inhibition [5, 15] of the same molecule?
**A.** 43%

**Q.** What about the growth inhibition ([5]; at 11.0 µM) of the same molecule?
**A.** -31%

**Q.** And the growth inhibition ([5]; at 33.0 µM)?
**A.** 45%

**Q.** What about the growth inhibition [5, 16] of the same molecule?
**A.** 70% (active)

**Q.** What about the growth inhibition ([5]; at 50.0 µM) of the same molecule?
**A.** 20.6%

**Q.** What about the growth inhibition ([5]; at 100.0 µM) of the same molecule?
**A.** 98% (active)

**Q.** What about the growth inhibition [6, 15] of the same molecule?
**A.** -2%

**Q.** And the growth inhibition [6, 16]?
**A.** 98% (active)

**Q.** And the growth inhibition ([6]; at 50.0 µM)?
**A.** 59.8%

**Q.** And the growth inhibition ([7]; at 1.2 µM)?
**A.** -24%

**Q.** What about the growth inhibition ([7]; at 3.7 µM) of the same molecule?
**A.** -32%

**Q.** And the growth inhibition ([7]; at 11.0 µM)?
**A.** -17%

**Q.** What about the growth inhibition ([7]; at 33.0 µM) of the same molecule?
**A.** -9%

**Q.** And the growth inhibition ([7]; at 100.0 µM)?
**A.** 70% (active)

**Q.** What about the growth inhibition [8, 15] of the same molecule?
**A.** 67%

**Q.** What about the growth inhibition [8, 16] of the same molecule?
**A.** 96% (active)

**Q.** And the growth inhibition ([8]; at 50.0 µM)?
**A.** 7.55%

**Q.** And the growth inhibition ([9]; at 1.2 µM)?
**A.** -1%

**Q.** What about the growth inhibition ([9]; at 3.7 µM) of the same molecule?
**A.** 12%

**Q.** And the growth inhibition [9, 15]?
**A.** 20%

**Q.** What about the growth inhibition ([9]; at 11.0 µM) of the same molecule?
**A.** 12%

**Q.** What about the growth inhibition ([9]; at 33.0 µM) of the same molecule?
**A.** 75% (active)

**Q.** And the growth inhibition [9, 16]?
**A.** 97% (active)

**Q.** What about the growth inhibition ([9]; at 50.0 µM) of the same molecule?
**A.** 2.1%

**Q.** And the growth inhibition ([9]; at 100.0 µM)?
**A.** 94% (active)

**Q.** What about the growth inhibition ([10]; at 1.2 µM) of the same molecule?
**A.** -49%

**Q.** What about the growth inhibition ([10]; at 3.7 µM) of the same molecule?
**A.** -52%

**Q.** What about the growth inhibition ([10]; at 11.0 µM) of the same molecule?
**A.** -52%

**Q.** And the growth inhibition ([10]; at 33.0 µM)?
**A.** -28%

**Q.** What about the growth inhibition ([10]; at 100.0 µM) of the same molecule?
**A.** 23%

**Q.** What about the growth inhibition ([11]; at 1.2 µM) of the same molecule?
**A.** -25%

**Q.** What about the growth inhibition ([11]; at 3.7 µM) of the same molecule?
**A.** -22%

**Q.** And the growth inhibition ([11]; at 11.0 µM)?
**A.** -23%

**Q.** And the growth inhibition ([11]; at 33.0 µM)?
**A.** 13%

**Q.** What about the growth inhibition ([11]; at 100.0 µM) of the same molecule?
**A.** 74% (active)

**Q.** And the growth inhibition ([12]; at 1.2 µM)?
**A.** -20%

**Q.** What about the growth inhibition ([12]; at 3.7 µM) of the same molecule?
**A.** -17%

**Q.** And the growth inhibition ([12]; at 11.0 µM)?
**A.** -21%

**Q.** And the growth inhibition ([12]; at 33.0 µM)?
**A.** -4%

**Q.** And the growth inhibition ([12]; at 100.0 µM)?
**A.** 43%

**Q.** And the growth inhibition [13, 15]?
**A.** 38%

**Q.** What about the growth inhibition [13, 16] of the same molecule?
**A.** 52%

**Q.** What about the growth inhibition ([13]; at 50.0 µM) of the same molecule?
**A.** 10.2%

**Q.** And the growth inhibition ([14]; at 1.2 µM)?
**A.** 18%

**Q.** What about the growth inhibition ([14]; at 3.7 µM) of the same molecule?
**A.** 19%

**Q.** What about the growth inhibition ([14]; at 11.0 µM) of the same molecule?
**A.** -13%

**Q.** And the growth inhibition ([14]; at 33.0 µM)?
**A.** 13%

**Q.** What about the growth inhibition ([14]; at 100.0 µM) of the same molecule?
**A.** 12%
